# Test results published in publication PMC5540273 (PLoS ONE, 2017).
# Tested on: T1, LKB1
# T1 construct: gene STK11
# Settings: concentration: 1 μM, replicates: in singlicate; n = 1
# 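Note: KINOMEscan kinase panel screen.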
row,Structure (SMILES),%Inh
1,CSc1ccc(-c2cc3ncnc(SCC(=O)O)c3s2)cc1,0%
2,COc1ccc(Nc2nccc(N3CCC(NC(=O)Nc4cc(C)ccc4C)C3)n2)cc1 (stereo not shown) [GSK1379741],0%
3,Nc1nc(-c2ccc3c(N)n[nH]c3c2)cc(N2CCCC2)n1 [GSK2227430],1%
4,c1ccc(-c2n[nH]cc2-c2ccnc3ccccc23)nc1 [GW271431],18%
5,O=C1NC(=O)C(N2CCc3ccccc32)=C1c1cccc(Cl)c1 [SB-408010],0%
6,COc1ccc(Nc2ncc(C#N)c(Nc3ccccc3C(N)=O)n2)cc1N1CCN(C)CC1.Cl [GSK1558669],58%
7,Cc1ccc(NC(=O)c2ccnc(N3CCN(C)CC3)c2)cc1-c1ccc(C(=O)NCC2CC2)cc1 [GW775604],28%
8,Cc1nnc(-c2ccc3occ(-c4ccc(C(C)O)cc4)c3c2)o1 (stereo not shown),7%
9,COc1ccc(COc2cc(-n3cnc4ccccc43)sc2C(N)=O)cc1 [GSK1024304],1%
10,CCc1nc(-c2cccc(C)c2)c(-c2ccnc(NCc3ccccc3)c2)s1,0%
11,NS(=O)(=O)c1cccc(-c2ccc3nccc(-c4cccc(S(N)(=O)=O)c4)c3c2)c1 [GW867253],0%
12,Cc1cccc(-c2nc(Nc3ccc4ncsc4c3)c3ccccc3n2)n1 [GW867588],23%
13,CC(C)Oc1ccc2c(-c3ccnc(Nc4ccc(N5CCN(C)CC5)cc4)n3)cnn2n1 [GW696155],73%
14,CN(C(=O)c1ccc(-c2cc(-c3c[nH]nc3-c3ccccn3)ccn2)cc1)C1CCOCC1 [GW810083],16%
15,COc1cc(Nc2nccc(N3CCC(NC(=O)c4cccc(NC(C)=O)c4)C3)n2)cc(OC)c1OC (stereo not shown) [GSK1379754],0%
16,O=C(NCCCN1CCOCC1)c1cccc(Nc2nccc(Nc3ccc(Oc4ccccc4)cc3)n2)c1 [GW663929],10%
17,COc1cc2c(cc1OC[C@@H](O)CO)ncc1c3ccc(C#N)cc3[nH]c21,0%

row,Structure (SMILES),%Inh
1,COc1ccc(CNC(=O)NC2CCN(c3ccnc(Nc4ccc(OC)cc4)n3)C2)cc1 (stereo not shown) [GSK1379727],15%
2,COc1ccc(S(=O)(=O)NC2CCN(c3cc(C)nc(Nc4cccc(C#N)c4)n3)CC2)cc1.O=C(O)C(F)(F)F [GSK1653539],7%
3,N#Cc1ccc(-c2cc(-c3c[nH]nc3-c3ccccn3)ccn2)cc1 [GW693028],0%
4,c1ccc(-c2cc(-c3c[nH]nc3-c3ccccn3)ccn2)cc1 [GW576604],17%
5,NCC(NC(=O)c1cc(-c2cn[nH]c2)c(-c2ccnc3[nH]ccc23)s1)c1ccccc1.O=C(O)C(F)(F)F.O=C(O)C(F)(F)F (stereo not shown) [GSK1325775],57%
6,Cn1cc(-c2ccc3c(c2)CCN3C(=O)Cc2ccccc2Cl)c2c(N)ncnc21 [GSK2608885],17%
7,O=c1cc(N2CCOCC2)nc2n(Cc3cccc(Cl)c3Cl)c(C3CC3)nn12 [GSK2358994],15%
8,COc1cc2c(cc1OCCN1CCN(C)CC1)ncc1c3ccc(C#N)cc3[nH]c21,29%
9,Cl.Nc1ncnc2occ(-c3ccc(NC(=O)Nc4cc(C(F)(F)F)ccc4F)cc3)c12 [SB-707548],21%
10,O=C1Cc2cc(Nc3nc(NCc4cccc(S(=O)(=O)C(F)(F)F)c4)ncc3C(F)(F)F)ccc2N1,0%
11,Cc1nnc(-c2ccc(C)c(-c3ccc(C(=O)Nc4ccc(NS(C)(=O)=O)cc4)cc3)c2)o1 [GW702865],26%
12,O=c1cc(N2CCOCC2)nc2n(Cc3cccc(F)c3)ccn12 [GSK2297430],0%
13,COc1ccc(Nc2nccc(N3CCC(NC(=O)Nc4cccc(C(C)=O)c4)C3)n2)cc1 (stereo not shown) [GSK1379731],5%
14,CCCCCc1nc2c(N)ncnc2n1CCCCC [SKF-97255],60%
15,Nc1nccc(-c2c(-c3ccc(F)cc3)ncn2C2CCN(CC(F)(F)F)CC2)n1 [SB-236560],0%
16,Fc1ccc(-c2ncn(CCCN3CCOCC3)c2-c2cccnc2)cc1 [SB-211743],46%
17,O=C(Nc1cccc(-c2nn3ncccc3c2-c2ccnc(Nc3cccc(C(F)(F)F)c3)n2)c1)c1c(F)cccc1F [GSK299495],0%
